# Where “and” joins values, the source holds several entries; their conditions need not be identical. Equal values may be shown once. This is part of a sample that, as a whole, favours compounds with a hit. Of some 83,000 tested, about 20% had one in any assay.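 Each cell line was grown in a 96-well plate and treated with one concentration of compound for 48 hours. Values below 10 were considered active.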 Unmarked numbers belong to inactive results. Calls of active or inactive are those of the source.
# What was measured:
# Experiment in all cases: NCI-60 one-dose screen, 48 h (100 = growth as untreated, 0 = no growth, -100 = all killed)
# Conditions in all cases: 10 µM unless noted
# [1] = system: NCI-H23 lung
# [2] = system: NCI-H226 lung
# [3] = system: HOP-62 NSCLC
# [4] = system: NCI-H460 lung
# [5] = system: HOP-92 NSCLC
# [6] = system: NCI-H522 lung
# [7] = system: A549/ATCC NSCLC
# [8] = system: 786-0 renal
# [9] = system: COLO 205 colon
# [10] = system: DU-145 prostate
# [11] = system: K-562 leukemia
# [12] = system: MALME-3M melanoma
# [13] = system: MDA-MB-231 breast
# [14] = system: RXF 393 renal
# [15] = system: SF-268 CNS
# [16] = system: SF-295 CNS
# [17] = system: SF-539 CNS
# [18] = system: UACC-257 melanoma
# [19] = system: M14 melanoma
# [20] = system: NCI-H322M lung
Structure (SMILES),growth [1],growth [2],growth [3],growth [4],growth [5],growth [6],growth [7],growth [8],growth [9],growth [10],growth [11],growth [12],growth [13],growth [14],growth [15],growth [16],growth [17],growth [18],growth [19],growth [20]
COc1ccc(Nc2nnc(-c3c[nH]c4ccccc34)o2)cc1,82.7%,74.9%,77.8%,96.3%,84.5%,32.2%,89.3%,91.9%,113%,95.8%,68.1%,79.5%,64.7%,104%,71.9%,98%,69.7%,95.9%,97.7%,
O=C(O)CC1S/C(=N/N=C/c2nc3ccccc3s2)NC1=O (centres undefined),96.2%,101%,108%,94.7%,136%,104%,96%,80.9%,135%,95.8%,94.1%,107%,102%,134%,85.5%,104%,98.1%,105%,90.4%,
COc1cccc(C(N)=Nc2ccc(OCCCCCCCCn3cncn3)cc2)c1,9.5% (active),,16.2%,,73.7%,,24.6%,28.4%,,,15.8%,37.4%,,,27%,,,39.1%,22.6%,58.1%
CCc1ccccc1-c1nc(CN[C@@H]2C[C@@H]3C[C@H]([C@H]2C)C3(C)C)c(C)o1,-78.7% (active),-68.7% (active),-78.9% (active),,-81.5% (active),-85.9% (active),-49.7% (active),-82.1% (active),-74.8% (active),-74.9% (active),12.2%,-80.5% (active),-78.3% (active),-85.1% (active),6.04% (active),-93.5% (active),-96.5% (active),-75.8% (active),-83.5% (active),
O=C(CSc1nnc(-c2ccc(-c3nc4ccccc4[nH]3)cc2)o1)Nc1ccc(Cl)cc1,-6.9% (active),40.3%,0.484% (active),-65.4% (active),-5.87% (active),0.5% (active),1.88% (active),-37.8% (active),61.7%,13.1%,10.7%,29.1%,-24.9% (active),-61.7% (active),38.5%,39%,-94.2% (active),48.9%,-0.25% (active),
Cc1ccc(C(=O)Nc2cc(-c3ccccc3)cc(C(F)(F)F)c2)cc1C#Cc1cnc2cccnn12,63.3%,51.2%,108%,51.1%,95.4%,56.3%,68.9%,60%,73.1%,84.8%,5.94% (active),39%,57.3%,73.7%,91.9%,68%,63.8%,65.8%,36.8%,
CC(=O)C[n+]1cccc2c3ccccc3ccc21,85.4%,97%,109%,,85.2%,82.7%,56.9%,94.8%,70.5%,105%,69%,63.5%,85.7%,46.3%,66.5%,93.9%,89.6%,48.8%,98.7%,
COc1ccc(NC(=O)NN2C(=O)c3ccccc3N(C)C2c2ccc(OC)cc2)cc1 (centres undefined),100%,106%,97.8%,,102%,93%,108%,65.8%,103%,107%,95.6%,95%,98.9%,112%,107%,101%,100%,103%,70.3%,
Nc1cccc(-n2c(COc3ccc(I)cc3)nc3ccccc32)c1,75.6% and 99.5%,57.2% and 109%,86.9% and 103%,86.2% and 108%,63.3% and 113%,81.5% and 107%,104%,106% and 102%,81.4% and 109%,96.2% and 95.5%,61.5% and 99.3%,82.2% and 96.1%,56% and 102%,82.3% and 106%,74.4% and 96.5%,89.8% and 101%,79.7% and 97.7%,99% and 101%,91.5% and 108%,
CCCCNC(=S)Nc1ccc(OCc2nc3ccc(Cl)cc3[nH]2)cc1,29.3%,58.4%,49.5%,15.6%,-0.247% (active),-57.5% (active),52.7%,31.3%,24.9%,26.3%,11.1%,41.2%,10.5%,-1.67% (active),48.3%,67.6%,28.4%,56.9%,39.1%,
Cc1cc(C(NC(=O)C2CC3(CC(Nc4cccc5c4C(=O)N(C4CCC(=O)NC4=O)C5=O)C3)C2)c2ccc3c(c2)OC(F)(F)O3)c(O)c2ncccc12 (centres undefined),6.24% (active),-2.38% (active),-10.9% (active),1.76% (active),-1.71% (active),2.63% (active),9.67% (active),-12.8% (active),13.2%,17.2%,10.8%,9.46% (active),25.2%,23%,14.4%,8.11% (active),-24.9% (active),-11% (active),-30.4% (active),
Cc1ccc(C2CC(c3ccc(NC(=S)Nc4ccccc4)cc3)=NN2c2ccc(S(N)(=O)=O)cc2)cc1 (centres undefined),23.6%,-7.72% (active),34.6%,-11.1% (active),7.59% (active),15.8%,15.1%,18.6%,-3.89% (active),19.7%,22.7%,-0.146% (active),15.2%,-16.1% (active),15.6%,8.39% (active),10.3%,36.6%,19%,
Nc1cc2ccccc2c(=O)n1NC(=O)c1ccccc1,87.4%,80.8%,103%,105%,111%,89.3%,103%,105%,111%,104%,97.6%,84.4%,87%,104%,95.9%,90.6%,93.7%,104%,100%,
Cc1cc(N=C(N)c2ccccc2)ccc1OCCCCCCCCn1ccnc1,-28% (active),,-14.4% (active),,16.3%,,15%,4.01% (active),,,12.4%,-77.2% (active),,,-12.2% (active),,,-2.36% (active),-17.5% (active),18.7%
CCC(=O)c1cc(C(=O)OC)c2ccc3c4ccccc4ccc3n12,85.2%,50.4%,65.4%,26.1%,88.7%,102%,67.9%,66.8%,80.5%,93.5%,91.5%,71.9%,69.9%,82.1%,89.3%,77.6%,88.2%,99.7%,105%,
NS(=O)(=O)c1ccc(Nc2nc(SCC(=O)c3ccc(F)cc3)nc3ccccc23)cc1,41.8%,50.1%,54.4%,36%,56.3%,42.1%,53.8%,68.9%,77%,52.9%,24.1%,31.7%,51.7%,63.5%,46.8%,59.9%,53.2%,77.9%,56%,
O=c1[nH]c2ccccc2cc1COc1ccc(Nc2nccc(-c3ccc(Cl)cc3)n2)cc1,95.9%,103%,87.1%,103%,97.7%,89.1%,101%,88.2%,116%,89%,95.2%,105%,105%,91.8%,105%,90.8%,91.6%,107%,107%,

# Reference: PubChem BioAssay (NCI)
